# IL1B secr inh = blocks inflammasome-driven IL-1 beta release; THP-1 LPS/ATP IL-1B secretion, AlphaLISA, 16 h; active compounds read low; activity change, % at 57.5 µM; 360,000 tested, 4.7% active; AID 743279; in the data active means activity change below about -50%; inconclusive means mostly about -30% to -49%; further: on the % scale 0 is the no-effect control and ±100 the full control effect
#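 THP-1 cells pretreated 1 hr with compounds (up to 57.5 uM final), then stimulated with LPS (250 ng/mL final) plus ATP (1.25 mM final); secreted IL-1B measured by AlphaLISA after 16 hr, decreased signal indicating inhibition.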
# VP16 counter = inhibits Gal4-VP16 luciferase reporter, ROR gamma counter-screen; Drosophila S2 Gal4-VP16 UAS-luciferase, luminescence, 20 h; Potency, µM (titrated, usually from 53.6 µM), without a hit: at the top dose activity, negative = inhibition, actives largely listed as inhibitors; 310,000 tested, 3.5% active;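 further: Gal4-VP16 expression switched on by copper sulfate through the metallothionein promoter; potency means the concentration at half of the fitted maximal effect; on the % scale 0 is the no-effect control and ±100 the full control effect; nearly all actives have a fitted effect of over 50% in size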
# RORgamma inh = ROR gamma (mouse) transcription inhibition. P51450. Drosophila S2 Gal4-RORgamma UAS-luciferase reporter, 20 h. Potency, µM (top dose mostly 53.6 µM), for the others: top-dose activity change, negative = inhibition, actives largely listed as inhibitors. 310,000 tested, 5.4% active. AID 2551; further: potency means the concentration at half of the fitted maximal effect; on the % scale 0 is the no-effect control and ±100 the full control effect; nearly all actives have a fitted effect of over 60% in size
# Target sequence (P51450 whole entry, looked up, the tested form may be a part): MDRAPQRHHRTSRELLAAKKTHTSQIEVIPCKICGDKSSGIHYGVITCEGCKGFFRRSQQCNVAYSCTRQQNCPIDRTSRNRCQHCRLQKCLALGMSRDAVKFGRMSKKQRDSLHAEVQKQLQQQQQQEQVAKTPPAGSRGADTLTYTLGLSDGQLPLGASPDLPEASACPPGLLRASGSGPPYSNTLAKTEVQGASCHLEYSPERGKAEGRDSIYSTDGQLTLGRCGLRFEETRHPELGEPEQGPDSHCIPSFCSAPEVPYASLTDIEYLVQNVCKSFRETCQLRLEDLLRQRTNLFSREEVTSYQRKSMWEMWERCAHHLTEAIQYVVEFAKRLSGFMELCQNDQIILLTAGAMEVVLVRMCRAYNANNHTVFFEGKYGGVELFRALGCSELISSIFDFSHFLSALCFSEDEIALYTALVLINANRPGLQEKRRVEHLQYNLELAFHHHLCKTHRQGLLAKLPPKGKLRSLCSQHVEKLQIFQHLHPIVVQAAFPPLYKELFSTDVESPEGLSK
#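 ROR gamma transcriptional activity was tracked as Gal4-UAS luciferase output in stably transfected Drosophila Schneider cells, with compound added 1 hr before 700 uM copper sulfate induction and a 20 hr ambient-temperature incubation.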
# MCF10A rerep = DNA re-replication induction in MCF 10a cells; MCF 10A DNA re-replication, Hoechst nuclear intensity, 48 h; Potency, µM (doses to about 46.1 µM), for inactives: at the highest dose activity, positive = re-replication, usual class: activators; 350,000 tested, 2.9% active; further: potency means the concentration at half of the fitted maximal effect; % of control where 0% means no effect; nearly all actives have a fitted effect of over 50% in size
# SW480 rereplic = inducers of DNA re-replication in SW480 colon cancer cells. AID 624297. SW480 DNA re-replication, Hoechst DNA content imaging, 48 h. Potency, µM (series often up to 46.1 µM), inactives show at the highest dose re-replication activation, usual class: activators. 340,000 tested, 1.8% active; further: potency means the concentration at half of the fitted maximal effect; % of control where 0% means no effect; nearly all actives have a fitted effect of over 55% in size
#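 250 cells/well; 23 nL cpd via pin tool; 48 hr, 37 C, 5% CO2; Hoechst 40 min; imager read of total nuclear intensity, ex 405/em 500-530 nm.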
# The depositor's hits bear a star; u = inconclusive; x = no result given; [ ] = another dose, or the depositor's remark. Sampled rows, rich in hits. Any-hit rate of the full collection: about 11%. Unless noted, the call rests on the fitted dose curve; in most records, active means well fitted curve in the direction sought with a large enough effect; inconclusive means small, poorly fitted or top-dose-only effect, or another doubt; inactive means no such curve, though single readings can be large; an effect the other way counts as inactive or inconclusive.
SMILES,IL1B secr inh,VP16 counter,RORgamma inh,MCF10A rerep,SW480 rereplic
COc1ncc(C2=CC(=O)CC(C)(C)C2)cn1,-12.8,x,x,13.1%,18.1%[9.22 µM]
NC(c1csc(Nc2ccccn2)n1)C1CCCCC1 (stereo unspecified),-68.1*,x,x,x,x
Cc1cccc(C(=O)Nc2ccc(N3CCN(C(=O)c4ccco4)CC3)cc2)c1,-26.0,14.8%,u,5.5%,0.3%
CC(C)C[C@H]1CN=C(Nc2ccccc2)N1CCC1CCCC1,-24.2,2.3%,-20.8%,13.3%,-2.7%
C[C@H](NC(=O)c1nc[nH]c1C(=O)NCc1ccc(CNC(=O)OC(C)(C)C)cc1)C(=O)OC(C)(C)C,-9.9,-11.1%,u,u,-4.2%
COc1ccc(NC(=O)CN(C)C(=O)c2ccc(C)c(S(=O)(=O)N3CCCCC3)c2)cc1,1.6,x,x,-3.5%,-10.9%
COc1ccccc1C1c2ccc3ccccc3c2Oc2ncn(CCCO)c(=N)c21 (stereo unspecified),-96.8*,-9.4%,-37.6%,u,130.4%
CN(C)C(=O)c1cc(C(=O)c2ccccc2Br)c[nH]1,9.9,24.6%,-4.1%,4.5%,-16.2%
O=c1[nH]c(Nc2ccccc2)cc2cc(Br)ccc12,35.8,x,x,u,u
COc1ccc(C(=O)c2ccc(OC)c(N)c2)cc1N,3.9,-9.5%,1.41µM*,3.0%,-15.7%
CCCCC1(C)NC(=O)N(CC(=O)Nc2ccc(Cl)cc2C)C1=O (stereo unspecified),0.4,x,x,u,-1.5%
COc1ccccc1N1CCN(C(=O)C2CCCN(S(=O)(=O)c3ccc4c(c3)CCCN4C(C)=O)C2)CC1 (stereo unspecified),12.6,7.94µM*,22.7%,7.8%,u
CCOCCCNCc1cn(-c2ccc(F)cc2F)nc1-c1ccccc1C,-76.9*,-3.9%,-35.9%,-2.3%,-2.0%
COC(=O)C1CCN(C(=O)Nc2ccccc2)CC1,-104.9*,5.5%[10 µM],-0.9%,-1.5%,u
COCc1nnc(NC(=O)CCS(=O)(=O)c2ccccc2)s1,-97.4*,-14.0%,-1.5%,u,14.6µM*
COc1ccc(/C=N/NC(=S)Nc2cc(C(F)(F)F)ccc2Cl)cc1,12.2,3.98µM*,0.355µM*,9.2%,u
COC(=O)c1ccccc1S(=O)(=O)N1CCn2cccc2C1C (stereo unspecified),-78.3*,6.3%,-1.6%,2.9%,4.3%
Cc1cc(OC(C)C(=O)Nc2ccncc2)ccc1Cl (stereo unspecified),19.6,11.2µM*,19.3%,6.9%,-21.9%
O=C(COC(=O)Cc1ccc(Br)cc1)NC1CCCC1,-5.8,x,x,-1.9%,0.7%
COc1nc(Nc2ccc([N+](=O)[O-])cc2)nc(NC2CCCCC2)n1,-78.4*,-18.5%,39.2%,u,u
O=C(COc1ccc(Cl)cc1)Nc1nnc(-c2ccco2)o1,22.0,u,11.2µM*,5.1%,-3.1%
C=CC[C@@H]1C=C[C@H](O/N=C\[C@@H](C)[C@H](OCc2ccccc2)C(C)C)[C@H](CO)O1,x,-0.7%[10 µM],-13.9%[10 µM],x,x
Cc1ccccc1CN1C(=O)C(C)S/C1=N/N=C/c1ccco1 (stereo unspecified),-8.4,0.7%,7.6%,13.6%,-9.0%
Cc1ccc(CNC(=O)CCC(=O)c2cccs2)cc1,-25.1,-2.8%,12.6µM*,-0.3%,-10.4%
C[C@@H]1CN([C@@H](C)CO)C(=O)c2cc(NC(=O)CCN3CCOCC3)ccc2O[C@@H]1CN(C)C(=O)Nc1ccccc1,21.6,x,x,-6.4%,-27.3%
Cc1cc(C(=O)CSc2nnc(-c3ccco3)o2)c(C)n1C,-11.5,x,x,20.5%,u
COc1ccc(S(=O)(=O)NCc2nc3nc(C)cc(C)n3n2)cc1OC,2.1,4.0%,-10.6%,12.0%,-3.6%
COc1ccc(/C=N\NC(=O)c2sccc2C)cc1Cn1nc(C)cc1C,-12.9,u,u,27.0%,1.6%
Nc1c(C(=O)Nc2ccc(S(=O)(=O)N3CCCC3)cc2)sc2nc3ccc(OC(F)(F)F)cc3cc12,-96.8*,10µM*,15.8µM*,u,15.3%
